A selection: hits, their analogues and other compounds. The true share with any hit is near 0.82%.
FadD28 binding = blocks FadD28 binding to the bisubstrate probe; fluorescence polarization; inhibition, % at 12.5 µM; 0.22% of 360,000 active; AID 588549; in the data active means inhibition above about 8.5%, passing the limit was not always enough
Y pestis TopoI = blocks Yersinia pestis topoisomerase I activity; 0.064% of 360,000 active; Y. pestis Topo-I cleavage product accumulation, plate reader; activity, % at 10 µM; in the data active means activity above about 50%, passing the limit was not always enough
Mtb UGM inh = blocks M. tuberculosis UGM enzyme; AID 504406; 0.06% of 320,000 active; inhibition, % at 10 µM; P9WIQ1; purified UGM, fluorescence polarization probe displacement; in the data active means inhibition above about 10%, passing the limit was not always enough
Target sequence (P9WIQ1 whole entry, looked up): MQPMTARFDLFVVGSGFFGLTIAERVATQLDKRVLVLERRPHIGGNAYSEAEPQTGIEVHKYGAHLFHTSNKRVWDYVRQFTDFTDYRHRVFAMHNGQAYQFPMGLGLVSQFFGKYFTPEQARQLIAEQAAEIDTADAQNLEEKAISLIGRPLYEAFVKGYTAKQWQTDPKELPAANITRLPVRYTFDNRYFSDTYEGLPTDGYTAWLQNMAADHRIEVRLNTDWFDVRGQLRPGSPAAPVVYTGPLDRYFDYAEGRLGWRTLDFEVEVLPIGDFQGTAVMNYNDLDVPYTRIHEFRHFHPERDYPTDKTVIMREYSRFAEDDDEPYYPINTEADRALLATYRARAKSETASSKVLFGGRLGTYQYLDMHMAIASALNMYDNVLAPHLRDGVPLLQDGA
Mtb BioA inh = blocks M. tuberculosis BioA enzyme activity | purified M. tuberculosis BioA enzyme, plate reader | inhibition, % at 9.99 µM | 0.096% of 360,000 active | AID 602481; in the data active means inhibition above about 40%
Rv3671c protease = inhibitors of M. tuberculosis serine protease Rv3671c. 0.048% of 320,000 active. inhibition, % at 5.96 µM; in the data active means inhibition above about 38%;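 further: extracellular domain of Rv3671c used as enzyme; 0% = enzyme with DMSO and 100% = no enzyme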
RecA splice inh = inhibitors of M. tuberculosis RecA intein splicing | P9WHJ3 | cell-free RecA intein splicing, fluorescence | inhibition, % (no concentration beside the values) | 0.75% of 290,000 active; in the data active means inhibition above about 30%;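 further: 0% = vehicle wells and 100% = reference inhibitor control wells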
GFP chromophore = counter-screen: blocks GFP chromophore formation; 83% of 2,100 active; AID 434968; shares compounds with RecA splice inh; cell-free GFP chromophore formation, fluorescence; EC50, µM; call rule not given here
The depositor's hits bear a star; nt = no result given.

SMILES	FadD28 binding	Y pestis TopoI	Mtb UGM inh	Mtb BioA inh	Rv3671c protease	RecA splice inh	GFP chromophore
O=C(CCCc1ccccc1)NCCc1ccccc1	-3	0	-1	2	-8	-1	nt
O=C(NCC[C@H]1CC[C@@H](NS(=O)(=O)c2ccc(Cl)cc2)[C@@H](CO)O1)c1ccccc1F	nt	nt	nt	-1	nt	nt	nt
C[C@@H]1CCCCO[C@H](CN(C)C)[C@H](C)CN([C@H](C)CO)C(=O)c2cc(NC(=O)Cc3ccccc3)ccc2O1	nt	nt	nt	0	nt	nt	nt
CO[C@@H](CN(C)C(=O)c1ccccc1F)[C@H](C)CN([C@H](C)CO)S(=O)(=O)c1ccc(C)cc1	nt	nt	nt	0	nt	nt	nt
O=c1cc(-c2ccc(Cl)c(Cl)c2)[nH][nH]1	2	-13	-3	-2	-57	88*	6.6*
COc1ccc(S(=O)(=O)Nc2ccc3c(c2)C(=O)N([C@H](C)CO)C[C@@H](C)[C@H](CN(C)Cc2ccc(C(=O)O)cc2)O3)cc1	nt	nt	nt	-1	nt	nt	nt
O=C1C(=O)c2ccccc2C(O)=C1CCCCl	-3	2	-2	-1	-27	60*	12*
Cc1[nH]nc2c1C1(CCC3(CC1)OCCO3)C(C#N)=C(N)O2	0	-4	2	nt	5	74*	>38
C[C@@H]1CCCCO[C@@H](CN(C)S(=O)(=O)c2cn(C)cn2)[C@@H](C)CN([C@@H](C)CO)C(=O)c2cc(NC(=O)Nc3ccccc3)ccc2O1	nt	nt	nt	1	nt	nt	nt
O=C1C=C(N(CCO)Cc2ccccc2)c2ccccc2C1=O	1	-2	nt	-1	nt	88*	0.6*
O=C(c1ccc2nc(Cc3cccc(Cl)c3)oc2c1)N1CCC(CO)CC1	0	4	0	4	-9	2	nt
Nc1ccc(N2CCCCC2)c2nonc12	2	-8	-1	2	-93	75*	11*
Cc1[nH]c2ccc(F)cc2c1CCN(Cc1cccnc1)C(=S)Nc1ccc(F)cc1	0	-1	-5	0	18	40*	>38
CC(C)NC(=O)Nc1cccc2c1O[C@H](CN(C)C(=O)Nc1ccc(F)cc1)[C@@H](C)CN([C@@H](C)CO)C2=O	nt	nt	nt	-1	nt	nt	nt
COCC(=O)Nc1ccc2c(c1)C(=O)N(C)C[C@@H](OC)[C@@H](C)CN(Cc1ccccn1)[C@H](C)CO2	nt	nt	nt	-4	nt	nt	nt
O=C(CSCc1ccc([N+](=O)[O-])cc1)N/N=C/c1cccnc1	-1	2	-2	9	-3	38*	>38
COc1ccc(N(C(=O)c2ccco2)S(=O)(=O)c2cccs2)cc1	-2	5	-1	4	-2	33*	>38
O=C(Nc1ccc2ccccc2c1)c1cnccn1	-3	-1	2	3	-9	5	nt
O=C1c2ccccc2C(=O)c2c1cccc2N(CCO)CCO	1	-19	2	-1	-9	5	nt
CCCc1[nH]nc2c1C(c1cn[nH]c1-c1ccc(F)cc1)C(C#N)=C(N)O2 (centres undefined)	-8	-9	-1	1	-7	81*	7.1*
CCn1c2ccccc2c2cc(C3C(C#N)=C(N)Oc4n[nH]c(COC)c43)ccc21 (centres undefined)	-3	-7	1	3	-5	77*	10*
O=C(C[C@H]1CC[C@@H]2[C@H](COC[C@H](O)CN2S(=O)(=O)c2ccccc2)O1)N1CCc2ccccc2C1	nt	nt	nt	3	nt	nt	nt
COc1cccc(C(c2c(C)[nH]n(-c3ccccc3)c2=O)c2c(C)[nH]n(-c3ccccc3)c2=O)c1O	-1	2	-1	nt	-179	66*	1.5*
CCSc1nnc(NC(=O)c2nc(S(=O)(=O)Cc3ccc(F)cc3)ncc2Cl)s1	-2	7	0	3	-8	85*	21*
COc1cc(NCCCC(C)N)c2ncccc2c1 (centres undefined)	8.7*	-20	nt	-6	nt	88*	10*
SMILES	FadD28 binding	Y pestis TopoI	Mtb UGM inh	Mtb BioA inh	Rv3671c protease	RecA splice inh	GFP chromophore
C[C@@H]1CN([C@H](C)CO)C(=O)c2cc(NC(=O)C3CCCCC3)ccc2O[C@H]1CN(C)CC1CCCCC1	nt	nt	nt	-2	nt	nt	nt
Cc1ccc(-n2nc(C)c3c2OC(N)=C(C#N)C3c2cccs2)cc1 (centres undefined)	-2	1	3	-1	-79	65*	5*
CCOC(=O)C1CCN(c2nc(C)cc(C)c2C#N)CC1	-3	15	-1	nt	5	-1	nt
N=C(N)SCc1cn(-c2ccccc2)nc1-c1ccc(Br)cc1	-17	-5	nt	nt	nt	40*	20*
CCOC(=O)CSc1nnc(NCC(=O)OC)c(=O)[nH]1	-3	4	-1	0	0	37*	>38
O=C(C[C@H]1C[C@@H]2c3cc(NC(=O)Nc4ccccc4F)ccc3O[C@@H]2[C@H](CO)O1)NCCc1ccccc1	nt	nt	nt	10	nt	nt	nt
Cc1[nH]n(-c2ccccc2)c(=O)c1C(=O)c1ccccc1	-2	0	1	-1	3	3	nt

Screening data deposited in PubChem BioAssay by several laboratories.
